nsP2pro primary: Primary qHTS for inhibitors of NSP2Pro chikungunya virus (CHIKV); Polyprotein P1234 (Chikungunya virus (strain S27-African prototype)), Q8JUX6; FRET peptide cleavage, nsP2pro, fluorescence 1 h; Potency, µM (series often up to 24.9 µM), for the others: at the highest dose activity change, negative = inhibition, hits mostly inhibitors; hit rate 1.1% among 31,000; AID 1964107, 2024; further: nearly all actives have a fitted effect of over 60% in size
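FRET cleavage of 2.5 uM peptide 2 by 150 nM CHIKV protease domain at pH 8.0 (Tris, Tween 20). Compounds at 7 concentrations (up to 25 uM) preincubated 15 min. Fluorescence read after 1 h at room temperature.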
nsP2 cell sec: Secondary cell base assay for inhibitors of NSP2Pro Chikungunya virus (CHIKV) | shares compounds with nsP2pro primary | cell-based CHIKV nsP2 protease reporter assay | Potency, µM (doses to about 51.1 µM), inactives show at the highest dose activity change, negative = inhibition, most hits filed as inhibitors | hit rate 10% among 450; further: nearly all actives have a fitted effect of over 70% in size
Target sequence (Q8JUX6 220-798 limits assumed): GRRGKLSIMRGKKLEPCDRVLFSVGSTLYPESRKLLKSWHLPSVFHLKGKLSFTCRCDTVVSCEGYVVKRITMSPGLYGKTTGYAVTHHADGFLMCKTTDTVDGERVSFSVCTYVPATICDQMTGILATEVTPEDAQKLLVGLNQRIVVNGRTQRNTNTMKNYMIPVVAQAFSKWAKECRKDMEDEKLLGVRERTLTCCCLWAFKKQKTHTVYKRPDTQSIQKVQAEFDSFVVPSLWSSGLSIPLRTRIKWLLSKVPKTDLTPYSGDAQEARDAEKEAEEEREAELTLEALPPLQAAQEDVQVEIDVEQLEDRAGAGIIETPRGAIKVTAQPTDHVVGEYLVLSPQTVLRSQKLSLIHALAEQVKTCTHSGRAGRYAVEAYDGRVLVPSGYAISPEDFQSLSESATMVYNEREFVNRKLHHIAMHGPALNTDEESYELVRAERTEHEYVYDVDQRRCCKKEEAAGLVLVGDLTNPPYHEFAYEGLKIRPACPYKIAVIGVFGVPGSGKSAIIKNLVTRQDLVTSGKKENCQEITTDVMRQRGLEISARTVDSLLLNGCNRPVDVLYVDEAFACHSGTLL
CHIKV NSP2 FL: Selectivity profile for inhibitors of NSP2Pro chikungunya virus (CHIKV): Full length NSP2 enzyme counterscreen (CHIKV-NSP2); shares compounds with nsP2pro primary; Full-length CHIKV NSP2 protease enzymatic counterscreen; Potency, µM (titrated, usually from 50.7 µM), for the others: at the top dose activity change, negative = inhibition, most hits filed as inhibitors; hit rate 39% among 410; AID 1964101, 2024; further: nearly all actives have a fitted effect of over 65% in size
Furin counterscr: Selectivity profile for inhibitors of NSP2Pro chikungunya virus (CHIKV): Human furin counterscreen. shares compounds with nsP2pro primary. Recombinant human furin enzymatic counterscreen, fluorogenic substrate. Potency, µM (top dose mostly 50.6 µM), without a hit: top-dose activity change, negative = inhibition, actives largely listed as inhibitors. hit rate 6% among 410. AID 1964102, 2024
NS23 peptide cs: Selectivity profile for inhibitors of NSP2Pro chikungunya virus (CHIKV): Endogenous NS2/3 peptide Counterscreen; shares compounds with nsP2pro primary; Purified CHIKV nsP2 protease, endogenous NS2/3 peptide cleavage; Potency, µM (highest dose often 51 µM), without a hit: at the highest dose activity change, negative = inhibition, most hits filed as inhibitors; hit rate 34% among 410; further: nearly all actives have a fitted effect of over 55% in size
Papain cs: Selectivity profile for inhibitors of NSP2Pro chikungunya virus (CHIKV): Papain Counterscreen; shares compounds with nsP2pro primary; purified papain protease activity, enzymatic inhibition; Potency, µM (highest dose often 51 µM), without a hit: at the top dose activity change, negative = inhibition, most hits filed as inhibitors; hit rate 5% among 410; AID 1964104, 2024
nsP2pro confirm: Confirmatory qHTS for inhibitors of NSP2Pro chikungunya virus (CHIKV). Potency, µM (doses to about 25.5 µM), for inactives: top-dose activity change, negative = inhibition, most hits filed as inhibitors. AID 1964105, 2024. CHIKV nsP2 protease enzymatic activity, qHTS. shares compounds with nsP2pro primary. hit rate 43% among 410; further: nearly all actives have a fitted effect of over 75% in size
HCV NS3 4A cs: Selectivity profile for inhibitors of NSP2Pro chikungunya virus (CHIKV): NS34A-HCV Counterscreen; Potency, µM (series often up to 50.9 µM), usual class: inhibitors; shares compounds with nsP2pro primary; hit rate 20% among 410; HCV NS3/4A protease biochemical counterscreen; further: nearly all actives have a fitted effect of over 55% in size
The depositor's hits bear a star; i = inactive; ? = inconclusive; ! = not confirmed by another sample; [ ] = remark or other dose. Shown is part of a subset that was picked to be rich in hits. The call rests on the fitted dose curve. On the % scale 0 is the no-effect control and ±100 the full control effect; potency means the concentration at half of the fitted maximal effect.

SMILES	nsP2pro primary	others
C=C1C[C@]23C[C@H]1[C@@H](O)C[C@H]2[C@@]12C=C[C@H](O)[C@@](C)(C(=O)O1)[C@H]2[C@@H]3C(=O)O	-21%
O=C(NC1CCCCC1)O[C@@H]1CO[C@H]2[C@@H]1OC[C@@H]2Nc1nccc(-c2cccs2)n1	-16%[39.2 µM]
O=[N+]([O-])C(Br)(CO)CO	2.5µM*	nsP2 cell sec=0%;CHIKV NSP2 FL=9.2µM*;Furin counterscr=2%;NS23 peptide cs=9.2µM*;Papain cs=-7%;nsP2pro confirm=1.6µM*;HCV NS3 4A cs=?
COc1ccccc1C(=O)Nc1nc(-c2ccccc2)cs1	-6%
COc1ccccc1NC(=O)Nc1ccc2ccccc2c1	44%
CCOc1ccc(S(=O)(=O)N2CCN(c3ccc(Cl)c(Cl)c3)CC2)c2ccccc12	-22%
CC[C@@]1(O)C[C@H](O[C@H]2C[C@H](N(C)C)[C@H](O[C@H]3C[C@H](O)[C@H](O[C@H]4CCC(=O)[C@H](C)O4)[C@H](C)O3)[C@H](C)O2)c2c(cc3c(c2O)C(=O)c2c(O)cccc2C3=O)[C@@H]1C(=O)OC	?	nsP2 cell sec=-17%;CHIKV NSP2 FL=?;Furin counterscr=-10%;NS23 peptide cs=?;Papain cs=-20%;nsP2pro confirm=?;HCV NS3 4A cs=i
O=C(Cc1ccccc1)N1CCCC2(CC(c3cccc(C(F)(F)F)c3)=NO2)C1 (stereo not drawn)	-4%
COCCn1c(=O)c2c(n1Cc1ccccc1)CN(C(=O)c1cc3ccccc3[nH]1)CC2	i
Cc1ccccc1C1=CCN(C)CC1	-4%
OCc1ccc(-c2ccc(-c3ccc(CO)s3)o2)s1	2.2µM*	nsP2 cell sec=-4%[17.6 µM];CHIKV NSP2 FL=4µM*;Furin counterscr=?;NS23 peptide cs=?;Papain cs=i;nsP2pro confirm=3.1µM*;HCV NS3 4A cs=i
CC(=O)[O][Hg][c]1ccccc1	1.2µM*	nsP2 cell sec=1.3µM*;CHIKV NSP2 FL=1.8µM*;Furin counterscr=1.2µM*;NS23 peptide cs=4.6µM*;Papain cs=-6%;nsP2pro confirm=0.36µM*;HCV NS3 4A cs=?
CCc1ccccc1NC(=O)N1C[C@@H](F)C[C@H]1C(=O)N1CCc2ccccc2C1	-9%
NS(=O)(=O)C#Cc1ccccc1	7.9µM*	nsP2 cell sec=?;CHIKV NSP2 FL=13µM*;Furin counterscr=-7%;NS23 peptide cs=?;Papain cs=-7%;nsP2pro confirm=6.3µM*;HCV NS3 4A cs=i
O=C(O)c1ccc2c(c1)C(=O)N([C@H](Cc1ccc([N+](=O)[O-])cc1)C(=O)O)C2=O	-7%
C=C(C)[C@@H](C)[C@H]1O[C@]23C[C@]4(CO2)C(CCC2[C@@]5(C)CC[C@H](O[C@@H]6OC[C@H](O)[C@H](O[C@@H]7O[C@H](CO)[C@@H](O)[C@H](O)[C@H]7O)[C@H]6O[C@@H]6O[C@@H](CO)[C@H](O)[C@H]6O)C(C)(C)C5CC[C@]24C)C3[C@@](C)(O)[C@@H]1OC(C)=O (stereo partly drawn)	88%[5.1 µM]
COCc1ncc(C)n1CC1CCN(C(=O)C2(c3ccc(OC)cc3)CC2)CC1	i
C[C@@]1(C(=O)O)CC[C@]2(C)CC[C@]3(C)C4=CC(=O)c5cc(O)c(O)cc5[C@]4(C)CC[C@@]3(C)[C@@H]2C1	-9%[10 µM]
O=C(O[C@H]1[C@@H]2C[C@@H]3OC[C@](O)([C@@H]1Cl)[C@H]2C(O[C@@H]1O[C@H](CO)[C@@H](O)[C@H](O)[C@H]1O)O3)c1ccc(O)c(O)c1 (stereo partly drawn)	13%[10 µM]
O=C(NC1CCN(c2ccc3nnc(-c4ccccc4)n3n2)CC1)C1CCCC1	-7%
CCc1nc2ccc(C(=O)N3CCN(c4cccc(OC)c4)CC3)cc2nc1CC	-13%
C=C[C@@]12COC(=O)C(=C)C1[C@@H](O)[C@H](C(=C)C(=O)OC)[C@@H](OC(=O)C(=C)CO)C2 (stereo partly drawn)	-13%[10 µM]
COc1ccc(C(=O)NCC(c2ccco2)S(=O)(=O)c2cccs2)cc1OC (stereo not drawn)	-17%
CCOc1cc(/C=C(\C#N)C(=O)Nc2ccc(OC)cc2)ccc1OCc1cc(=O)n2nc(CC)sc2n1	-17%
O=Nc1c2[nH]c3ccccc3nc-2c2ccccc12	68%
SMILES	nsP2pro primary	others
Cn1cccc1C(=O)N[C@H]1C[C@@H]2C(=O)N[C@H]3CCN(C(=O)Cc4cccs4)[C@@H]3C(=O)N2C1	i
O=C1NCCOCCN(C(=O)Nc2ccc3c(c2)OCCO3)[C@@H]2CCCC[C@H]12	-19%
CCc1nc(-c2c3n(c(=O)n(CC(=O)Nc4cccc(C)c4)c2=O)CCCCC3)no1	-1%
O=C(N[C@H](CO)[C@H](O)c1ccc([N+](=O)[O-])cc1)C(Cl)Cl	-5%
COc1cccc(-c2ccc(CN3CCCC(NC(=O)c4ccc(Cl)cc4)C3)cc2)c1 (stereo not drawn)	1%
Cc1cnc(-c2ccncc2)n1CC1CCN(C(=O)CCCc2ccccc2)C1 (stereo not drawn)	i
CCC(O)(c1nnc(NCc2ccc3c(-c4ccc(F)cc4)cc(=O)oc3c2)o1)C(F)(F)F (stereo not drawn)	i
CCOC(=O)c1ccc(-c2ccc3ncnc(NCCc4cnc[nH]4)c3c2)o1	i
Cc1c(Cl)cccc1NC(=O)Cn1c(CCC(=O)O)ccc1-c1cccs1	6%
CC(=O)N1CCN(Cc2snnc2C(C)C)CC(O)C1 (stereo not drawn)	-12%
c1cc(CN(CCN2CCCCC2)CC2CCCN(C3CCCC3)C2)c2nonc2c1 (stereo not drawn)	i
Oc1ccc(CNc2ccccc2C(F)(F)F)c2cccnc12	i
CC(=O)c1cccc(NC(=O)OC[C@H]2C[C@@H]3CCN2C[C@@H]3c2cc(C3CCCC3)nc(C)n2)c1	i
Cc1cc(C)nc(NC(=S)N2CCN(c3ncccc3C#N)CC2)c1	1%

Compound activity from PubChem.
